In PubChem BioAssay one finds composite z-score and z-score data, which are given here for five compounds.

The nature of experiment [1]: compounds binding Alexa647 anti-His antibody – biochemical, small-molecule microarray, 635 nm fluorescence, artefact control for SMM control protein annotation, primary screen (AID 1128).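 Also: score merges feature fluorescence with signal-to-noise for each printed compound spot.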 As to conditions: higher = more signal.
The test system of experiment [2] is Human papillomavirus type 1a E7 protein (residues 1-88). Briefly: HPV1a E7 small-molecule binders, primary screen, biochemical, small-molecule microarray, residues 1-88, 635 nm (AID 1129). To be noted: small-molecule microarray binding, fluorescence 635 nm; higher = more signal.
In experiment [3] the target is Focal adhesion kinase 1 (Homo sapiens) (UniProt Q05397). Briefly: PTK2 protein binding on printed compound slides – biochemical, small-molecule microarray, 635/667 nm fluorescence, BSA, DTT, primary screen (AID 1130).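 Also: composite of spot emission at 667 nm and signal to noise over triplicate slides.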 To be noted: 635 nm fluorescence, higher = more signal.
For experiment [4], the system named is Fibrinogen (Alexa647-labelled). Kind of experiment: Alexa647-fibrinogen binding to printed small molecules – biochemical, small-molecule microarray, 635/667 nm fluorescence, artefact control for SMM control-protein annotation, profiling panel (AID 1131).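 Also: z-score merges 667 nm fluorescence with per-spot signal-to-noise over triplicate slides.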 To be noted: fibrinogen-A647 binding fluorescence, higher = more signal.
The target in experiment [5] is Follistatin (Homo sapiens) (UniProt P19883). Kind of experiment: FST protein binding to printed compounds – biochemical, small-molecule microarray, 635/667 nm fluorescence, primary screen (AID 1132). As to conditions: 635 nm fluorescence, higher = more signal.
Experiment [6] deals with Fibroblast growth factor 2 (Homo sapiens) (UniProt P09038). Kind of experiment: basic fibroblast growth factor binding to printed compounds – biochemical, small-molecule microarray, 635/667 nm fluorescence, primary screen (AID 1133). To be noted: FGF2, fluorescence 635/667, higher = more signal.
A short description of experiment [7]: JC-1 mitochondrial potential readout, lung cancer cells – cell-based, A549, JC-1 fluorescence, basal, 24 h, 100 nL, profiling panel (AID 1138).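 Also: A549 lung adenocarcinoma cells under basal conditions with no added stimulus; test concentration not given here.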 As to conditions: higher = more signal.
Experiment [8] concerns Lefty1. Briefly: Lefty1 protein binding to printed compounds – biochemical, small-molecule microarray, 635/667 nm fluorescence, primary screen (AID 1139). As to conditions: fluorescence 635/667, higher = more signal.
The subject of experiment [9] is wheat germ agglutinin (Triticum aestivum), Alexa647-labelled. Briefly: Alexa647-WGA lectin binding to printed small molecules – biochemical, small-molecule microarray, 635/667 nm fluorescence, artefact control for SMM control-protein annotation, profiling panel (AID 1140).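 Also: score merges 667 nm feature emission with signal to noise over triplicate slides.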 As to conditions: WGA-A647 binding, 635 nm fluorescence, higher = more signal.
Experiment [10] concerns the target Luciferin 4-monooxygenase (Photinus pyralis) (UniProt P08659). Kind of experiment: inhibition of purified Photinus pyralis luciferase – biochemical, luminescence, purified enzyme, 2006 set, primary screen (AID 1141).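 Also: cell-free assay with purified firefly luciferase at 100 ng per well in PBS; test concentration not given here.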 To be noted: purified firefly luciferase, SteadyGlo luminescence, 30 min; higher = more signal, called active from +8 up or from −8 down.
Experiment [11] deals with Wnt5a (protein binding on small-molecule microarray). Kind of experiment: small molecules binding Wnt5a protein – biophysical, small-molecule microarray, 635/667 nm fluorescence, primary screen (AID 1142).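 Also: fluorescence read at 667 nm with signal to noise per printed feature.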 As to conditions: 635 nm fluorescence, higher = more signal.
Experiment [12] is described as follows: ATP-based viability of Huh7 replicon cells – cell-based, CellTiter-Glo luminescence, basal, 48 h, cytotoxicity control for HCV replication inhibitor project, primary screen (AID 1143).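 Also: Huh7 hepatoma cells carrying a hepatitis C replication reporter with no stimulus; test concentration not given here.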 To be noted: higher = more signal, called active from +8 up or from −8 down. Background: A replicon is a self-replicating genome or part of one, used to study replication in cells.

A short description of experiment [13]: Pseudomonas biofilm growth suppression – PAO1 strain, BacTiter-Glo luminescence, LB-PBS, primary screen (AID 1144). As to conditions: P. aeruginosa PAO1 biofilm, 12 h, higher = more signal.
Experiment [14] in a line: basal CRE-LacZ reporter activity in PC12 – cell-based, unstimulated, primary screen (AID 1145). As to conditions: no forskolin, luminescence, 4.5 h, higher = more signal, called active from +8 up or from −8 down.
Experiment [15] in a line: forskolin-driven CRE-LacZ activity in PC12 – cell-based, CRE-LacZ reporter, forskolin-stimulated, primary screen (AID 1146).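 Also: PC12 cells with 6xCRE LacZ reporter stimulated by forskolin 10 µM; beta-galactosidase reporter signal reflecting CREB driven transcription.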 To be noted: luminescence, 4.5 h, higher = more signal, called active from +8 up or from −8 down.
Experiment [16] addresses Streptavidin (Streptomyces avidinii) (UniProt P22629). Kind of experiment: compounds binding control protein streptavidin – biophysical, small-molecule microarray, 635/667 nm fluorescence, artefact control for SMM compound annotation, primary screen (AID 1147).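 Also: signal reflects streptavidin binding to arrayed compounds as a control protein.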 To be noted: higher = more signal.
Experiment [17] is described as follows: probe aInhba binding on compound microarray – biochemical, small-molecule microarray, 635/667 nm fluorescence, primary screen (AID 1148).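 Also: score merges 667nm spot fluorescence with signal-to-noise for antibody binding to printed compounds.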 To be noted: higher = more signal.
Experiment [18] concerns the target Torsin-1A (Homo sapiens) (UniProt O14656). Briefly: TOR1A wild-type binding on microarray – cell lysate, small-molecule microarray, lysate, 635/667 nm, primary screen (AID 1149). As to conditions: COS7 hTOR1A-WT lysate, 635 nm fluorescence, higher = more signal.
Experiment [19] shares this target. Briefly: torsin A mutant lysate binding on microarrays – cell lysate, small-molecule microarray, COS7 lysate, 635/667 nm fluorescence, primary screen (AID 1150).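 Also: score pools 667 nm emission and signal to noise measuring lysate protein binding.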 To be noted: COS7 hTOR1A mutant lysate, 635 nm fluorescence, higher = more signal.
For experiment [20], the system named is Sonic hedgehog protein (Shh). Briefly: Sonic hedgehog microarray binding compounds – biochemical, small-molecule microarray, 635/667 nm fluorescence, primary screen (AID 1151).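 Also: Shh protein binding to compounds spotted on small-molecule microarray slides; score combines spot fluorescence intensity with signal-to-noise across triplicate slides.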 As to conditions: 635 nm fluorescence, higher = more signal.

The source made the active and inactive calls. Unless noted, no rule for the calls is given here.

Sequence of Torsin-1A (Homo sapiens) (O14656 whole entry, looked up): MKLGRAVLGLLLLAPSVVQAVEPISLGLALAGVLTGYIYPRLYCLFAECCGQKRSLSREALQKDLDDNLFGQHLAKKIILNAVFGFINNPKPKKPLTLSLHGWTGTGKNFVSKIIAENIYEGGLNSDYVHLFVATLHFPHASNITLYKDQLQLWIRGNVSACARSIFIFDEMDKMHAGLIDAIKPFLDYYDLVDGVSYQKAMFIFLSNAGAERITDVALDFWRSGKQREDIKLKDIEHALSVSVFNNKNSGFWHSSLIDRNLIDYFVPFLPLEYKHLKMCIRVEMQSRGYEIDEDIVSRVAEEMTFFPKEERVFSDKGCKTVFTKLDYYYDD
Sequence of Fibroblast growth factor 2 (Homo sapiens) (P09038 whole entry, looked up): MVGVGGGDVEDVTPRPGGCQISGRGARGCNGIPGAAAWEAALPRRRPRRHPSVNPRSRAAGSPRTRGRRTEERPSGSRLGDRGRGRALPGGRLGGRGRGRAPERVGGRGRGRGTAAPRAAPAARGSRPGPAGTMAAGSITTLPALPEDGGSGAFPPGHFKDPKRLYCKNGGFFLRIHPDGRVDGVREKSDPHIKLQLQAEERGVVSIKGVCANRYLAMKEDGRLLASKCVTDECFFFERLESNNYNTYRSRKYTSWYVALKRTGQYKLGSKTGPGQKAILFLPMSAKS
Sequence of Luciferin 4-monooxygenase (Photinus pyralis) (P08659 whole entry, looked up): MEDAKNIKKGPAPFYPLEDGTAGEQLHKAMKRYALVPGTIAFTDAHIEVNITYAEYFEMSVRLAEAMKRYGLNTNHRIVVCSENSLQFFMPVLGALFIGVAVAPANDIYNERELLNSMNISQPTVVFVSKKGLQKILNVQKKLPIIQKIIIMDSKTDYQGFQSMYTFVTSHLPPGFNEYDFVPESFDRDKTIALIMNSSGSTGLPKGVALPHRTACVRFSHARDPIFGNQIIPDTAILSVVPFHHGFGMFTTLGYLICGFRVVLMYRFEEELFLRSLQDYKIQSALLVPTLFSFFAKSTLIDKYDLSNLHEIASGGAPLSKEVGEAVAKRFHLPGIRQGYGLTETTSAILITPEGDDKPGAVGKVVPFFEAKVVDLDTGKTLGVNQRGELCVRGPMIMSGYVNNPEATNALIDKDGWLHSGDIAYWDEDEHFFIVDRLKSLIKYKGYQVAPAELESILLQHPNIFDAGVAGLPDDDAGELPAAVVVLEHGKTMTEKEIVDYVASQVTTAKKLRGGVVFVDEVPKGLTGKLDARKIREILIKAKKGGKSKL
Sequence of Streptavidin (Streptomyces avidinii) (P22629 whole entry, looked up): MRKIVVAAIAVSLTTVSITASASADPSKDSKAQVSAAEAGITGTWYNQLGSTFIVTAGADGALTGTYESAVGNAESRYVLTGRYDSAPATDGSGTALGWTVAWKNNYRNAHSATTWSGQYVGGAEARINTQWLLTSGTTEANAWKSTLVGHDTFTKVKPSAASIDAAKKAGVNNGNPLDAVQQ
Sequence of Follistatin (Homo sapiens) (P19883 whole entry, looked up): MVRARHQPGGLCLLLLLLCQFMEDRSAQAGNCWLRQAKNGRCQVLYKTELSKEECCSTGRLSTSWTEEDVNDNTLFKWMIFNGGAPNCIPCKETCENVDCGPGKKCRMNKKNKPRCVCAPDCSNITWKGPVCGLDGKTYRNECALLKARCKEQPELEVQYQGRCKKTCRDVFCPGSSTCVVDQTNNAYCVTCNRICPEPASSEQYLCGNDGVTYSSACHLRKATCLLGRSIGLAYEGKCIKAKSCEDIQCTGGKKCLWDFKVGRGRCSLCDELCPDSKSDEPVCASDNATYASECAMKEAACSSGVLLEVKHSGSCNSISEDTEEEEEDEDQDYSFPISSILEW
Sequence of Focal adhesion kinase 1 (Homo sapiens) (Q05397 whole entry, looked up): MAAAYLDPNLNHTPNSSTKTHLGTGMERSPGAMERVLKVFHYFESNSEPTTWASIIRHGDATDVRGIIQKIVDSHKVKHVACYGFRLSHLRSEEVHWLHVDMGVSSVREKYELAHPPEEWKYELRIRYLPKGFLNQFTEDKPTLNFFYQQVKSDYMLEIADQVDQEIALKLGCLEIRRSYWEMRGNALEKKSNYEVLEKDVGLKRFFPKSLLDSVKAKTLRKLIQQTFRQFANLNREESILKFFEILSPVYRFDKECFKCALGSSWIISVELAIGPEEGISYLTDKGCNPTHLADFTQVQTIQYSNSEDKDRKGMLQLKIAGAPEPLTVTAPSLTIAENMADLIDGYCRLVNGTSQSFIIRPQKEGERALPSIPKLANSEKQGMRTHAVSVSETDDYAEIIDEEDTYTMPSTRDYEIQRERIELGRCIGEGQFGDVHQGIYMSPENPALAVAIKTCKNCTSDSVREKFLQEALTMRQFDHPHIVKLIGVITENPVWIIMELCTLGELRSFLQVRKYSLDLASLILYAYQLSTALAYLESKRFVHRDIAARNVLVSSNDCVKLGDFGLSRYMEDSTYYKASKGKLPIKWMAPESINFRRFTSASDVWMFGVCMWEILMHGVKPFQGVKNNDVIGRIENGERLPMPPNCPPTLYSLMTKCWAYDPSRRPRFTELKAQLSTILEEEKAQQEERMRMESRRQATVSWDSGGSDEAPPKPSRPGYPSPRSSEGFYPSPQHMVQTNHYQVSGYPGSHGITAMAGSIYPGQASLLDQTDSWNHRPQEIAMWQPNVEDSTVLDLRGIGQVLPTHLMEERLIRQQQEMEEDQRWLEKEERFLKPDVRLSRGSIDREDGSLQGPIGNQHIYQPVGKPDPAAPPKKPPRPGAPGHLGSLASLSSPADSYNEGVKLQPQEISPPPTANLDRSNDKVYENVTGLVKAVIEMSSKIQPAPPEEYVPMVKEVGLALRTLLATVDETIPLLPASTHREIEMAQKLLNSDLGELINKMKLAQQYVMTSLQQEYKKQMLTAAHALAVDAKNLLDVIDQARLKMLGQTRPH

`CCCCC(=C=CC[C@H](O)c1ccc(OCCO)cc1)C[C@H](O)c1cc(Cl)cc(Cl)c1O`: the composite z-score in [1] turned out to be 0.323; in experiment [2], 0.606; in experiment [3], 0.0593; in experiment [4] it was 0.463; in experiment [5], 0.906; in [6] it was 0.807. The composite z-score in [8] was 0.484; in experiment [9] it was 0.776; in experiment [11] it was -0.223; in experiment [16], 0.315; in experiment [17] it was -0.15; in [18], 0.296. In addition, the composite z-score in experiment [19] was determined as 0.51; in experiment [20], 0.646. The z-score in experiment [7] is 0.62; in experiment [10], -1.39 (inactive); in experiment [12], -0.849 (inactive); in experiment [13], -0.145 (inactive); in [14], 7.85 (inactive); in experiment [15], -0.218 (inactive).

Regarding `COCCOC(=O)N1C(=O)[C@@]2(c3ccccc31)[C@H](c1ccc(OCCO)cc1)N1[C@H](c3ccccc3)[C@H](c3ccccc3)OC(=O)[C@H]1[C@@H]2C(=O)N1CCCCCCC1`, the composite z-score in experiment [1] worked out at 3.91; in experiment [2], 1.37; in [3], 4.76; in experiment [4], 0.995; in [5], 1.55; in [6] it was 1.99. The composite z-score in [8] was 1.92; in experiment [9], 1.76; in [11] it was 2.44; in experiment [16] it was 4.09; in experiment [17], 2.11; in experiment [18] it was 3.76. The composite z-score in [19] worked out at 3.68; in [20] it was 2.29. In addition, the z-score in [7] is -1.75; in [10], -0.659 (inactive); in experiment [12] it was -2.59 (inactive); in [13], -0.302 (inactive); in [14], -0.329 (inactive); in experiment [15], 3.39 (inactive).

Take `C=C(COC)C(=O)CC[C@H](OC(C)=O)c1ccc(OCCO)cc1`: the composite z-score in experiment [1] was 0.943; in experiment [2], 0.0389; in experiment [3] it was -0.267; in experiment [4] it was -0.0148; in [5], 1.51; in experiment [6], 1.43. The composite z-score was 1.46 in experiment [8]; 0.777 in experiment [9]; 0.632 in experiment [11]; -0.0693 in experiment [16]; -0.0675 in experiment [17]; 1.2 in experiment [18]. In addition, the composite z-score in experiment [19] was 0.647; in [20], 1.85. For the same compound, the z-score in experiment [7] was -0.686; in [10] it was -0.574 (inactive); in [12], -3.53 (inactive); in experiment [13], -0.856 (inactive); in experiment [14], 2.77 (inactive); in experiment [15] it was 1.69 (inactive).

On to `COc1cc2c(cc1O)C(c1cccs1)N(Cc1sc3ccccc3c1Cl)CC2` (stereo not given), for which the composite z-score came to 2.64 in experiment [1]; 1.28 in [2]; 0.379 in experiment [3]; 1.01 in experiment [4]; 1.14 in [5]; 0.841 in experiment [6]. Besides, the composite z-score in [8] is 0.72; in experiment [9], 1.19; in experiment [11], 0.702; in experiment [16], 1.64; in experiment [17], 0.122; in experiment [18], 1.43. Moreover, the composite z-score is 1.56 in [19] and 0.953 in experiment [20]. Also, the z-score in experiment [7] is -0.702; in experiment [10], -0.42 (inactive); in experiment [12] it was -2.5 (inactive); in experiment [13] it was 0.546 (inactive); in experiment [14], -0.141 (inactive); in experiment [15] it was 0.93 (inactive).

Take `COC(=O)C1=CC(CCCO)=CC(C)N(Cc2cccc(OC(F)(F)F)c2)C=C1C(=O)OC` (stereo not given): the composite z-score is 0.178 in experiment [1]; 0.702 in experiment [2]; 0.955 in experiment [3]; -0.269 in experiment [4]; -0.278 in experiment [5]; -0.807 in experiment [6]. The composite z-score is -0.0105 in [8]; 1.11 in experiment [9]; 0.145 in experiment [11]; 0.747 in experiment [16]; -0.001 in experiment [17]; -0.148 in experiment [18]. Besides, the composite z-score was 0.47 in [19] and -0.681 in [20]. Further, the z-score was 0.142 in experiment [7]; 0.347 (inactive) in experiment [10]; -1.07 (inactive) in experiment [12]; -0.117 (inactive) in experiment [13]; -0.168 (inactive) in experiment [14]; 0.308 (inactive) in [15].
